Values without a mark were called inactive. Results filed as inconclusive are left out. Activity calls are given as the source filed them. Unless noted, calls come from the whole dose curve; as a rule, active = well fitted curve in the direction sought with a large enough effect; inconclusive = small, poorly fitted or top-dose-only effect, or another doubt; inactive = no such curve, though single readings can be large; an effect the other way counts as inactive or inconclusive.
How the values were obtained:
[1] = AP1 Signaling Pathway (AID 357; active = well fitted curve in either direction with a large enough effect, not every such curve was filed as active; note: % is set by controls: 0 for no effect and ±100 for the full control effect); settings: ME-180 AP-1-bla reporter, EGF-induced, beta-lactamase ratio, 5 h; at 17.2 µM (top of the series) unless noted
Procedure, shortened: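 ME-180 cells with beta-lactamase reporter under AP-1 response element, stimulated with EC50 EGF; compounds tested in titration series, 5 h at 37 °C. CCF4 substrate added 2.5 h at room temperature; 460/530 nm emission ratio gave %activity and AC50.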

[2] = biological target: Glucocorticoid receptor (Homo sapiens) (UniProt P04150); assay: GR-GFP Redistribution (AID 450;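 active = compounds whose dose series gives a full or clear partial fitted curve of increased nuclear translocation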; note: potency is the fitted concentration of half-maximal effect)
Chain of Glucocorticoid receptor (Homo sapiens) (P04150 whole entry, looked up, the tested form may be a part): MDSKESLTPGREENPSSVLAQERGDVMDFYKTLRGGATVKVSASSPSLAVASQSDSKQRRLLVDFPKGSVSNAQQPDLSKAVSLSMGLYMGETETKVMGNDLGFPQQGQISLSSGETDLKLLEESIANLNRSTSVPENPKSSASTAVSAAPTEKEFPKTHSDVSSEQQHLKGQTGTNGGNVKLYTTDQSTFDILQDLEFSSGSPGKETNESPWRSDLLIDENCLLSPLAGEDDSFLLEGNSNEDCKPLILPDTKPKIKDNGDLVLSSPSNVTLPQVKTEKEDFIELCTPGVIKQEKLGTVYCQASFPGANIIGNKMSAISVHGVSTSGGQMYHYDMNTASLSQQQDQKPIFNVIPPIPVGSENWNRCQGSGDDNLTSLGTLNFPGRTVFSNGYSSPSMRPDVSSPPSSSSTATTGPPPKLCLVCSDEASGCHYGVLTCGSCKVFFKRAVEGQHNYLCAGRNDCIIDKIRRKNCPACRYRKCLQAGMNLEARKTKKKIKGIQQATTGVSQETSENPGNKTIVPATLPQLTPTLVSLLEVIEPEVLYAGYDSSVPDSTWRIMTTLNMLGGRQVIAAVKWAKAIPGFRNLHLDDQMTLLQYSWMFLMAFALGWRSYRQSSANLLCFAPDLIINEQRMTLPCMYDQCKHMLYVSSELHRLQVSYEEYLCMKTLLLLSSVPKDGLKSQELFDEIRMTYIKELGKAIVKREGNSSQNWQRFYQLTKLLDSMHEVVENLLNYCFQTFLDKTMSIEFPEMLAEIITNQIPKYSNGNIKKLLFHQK

[3] = biological target: Glucocorticoid receptor (Homo sapiens) (UniProt P04150); assay: GR-EFC Redistribution (AID 451; calls by dose curve; note: potency is the fitted concentration of half-maximal effect); settings: CHO-K1 GR-EFC translocation, beta-gal luminescence, 2 h
Procedure, shortened: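 Translocation of GR-ED fusion to nuclear EA restores b-gal, read by luminescence after 1 h room-temperature detection. Engineered CHO-K1 biosensor cells, 1,000/well, exposed 2 h at 37 C to titrations up to 46 uM final.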

[4] = biological target: 3',5'-cyclic-AMP phosphodiesterase 4B (Homo sapiens) (UniProt Q07343); assay: qHTS Assay for Inhibitors of PDE-IV (AID 607; active = well fitted activation curve with a large enough effect in the main read-out, with a control signal flat, not every such curve was filed as active; note: % of control where 0% means no effect)
Chain of 3',5'-cyclic-AMP phosphodiesterase 4B (Homo sapiens) (Q07343 whole entry, looked up): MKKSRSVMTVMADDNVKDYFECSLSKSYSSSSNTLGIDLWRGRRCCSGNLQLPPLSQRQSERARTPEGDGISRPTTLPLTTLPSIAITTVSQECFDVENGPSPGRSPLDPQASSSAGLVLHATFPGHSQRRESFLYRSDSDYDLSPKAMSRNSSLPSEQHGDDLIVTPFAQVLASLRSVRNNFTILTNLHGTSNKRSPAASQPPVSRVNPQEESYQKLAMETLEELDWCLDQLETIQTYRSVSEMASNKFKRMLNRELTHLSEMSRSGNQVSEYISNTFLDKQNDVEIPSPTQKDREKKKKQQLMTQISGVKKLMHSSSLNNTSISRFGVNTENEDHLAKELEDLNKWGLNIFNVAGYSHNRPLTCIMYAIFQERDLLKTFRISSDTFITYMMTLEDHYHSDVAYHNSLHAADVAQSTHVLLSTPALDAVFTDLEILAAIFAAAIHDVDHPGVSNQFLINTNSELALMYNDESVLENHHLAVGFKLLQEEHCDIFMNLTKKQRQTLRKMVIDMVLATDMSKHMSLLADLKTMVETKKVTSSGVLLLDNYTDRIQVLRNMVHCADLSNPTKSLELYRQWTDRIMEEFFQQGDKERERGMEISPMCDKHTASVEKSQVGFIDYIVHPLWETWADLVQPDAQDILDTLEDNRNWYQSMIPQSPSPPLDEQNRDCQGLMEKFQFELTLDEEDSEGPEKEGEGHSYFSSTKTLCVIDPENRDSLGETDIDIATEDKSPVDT
Procedure, shortened: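 Live HEK293 cells with a modified cyclic nucleotide-gated (CNG) channel report intracellular cAMP via membrane-potential dye fluorescence (ex 535/em 590 nm). Endogenous PDE-IV was targeted. Compounds were tested at up to 22.9 uM final; RO 20-1724 100 uM served as control.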

[5] = biological target: Cytochrome P450 1A2 (Homo sapiens) (UniProt P05177); assay: p450-cyp1a2 (AID 410; calls by dose curve; note: potency is the fitted concentration of half-maximal effect)
Chain of Cytochrome P450 1A2 (Homo sapiens) (P05177 whole entry, looked up): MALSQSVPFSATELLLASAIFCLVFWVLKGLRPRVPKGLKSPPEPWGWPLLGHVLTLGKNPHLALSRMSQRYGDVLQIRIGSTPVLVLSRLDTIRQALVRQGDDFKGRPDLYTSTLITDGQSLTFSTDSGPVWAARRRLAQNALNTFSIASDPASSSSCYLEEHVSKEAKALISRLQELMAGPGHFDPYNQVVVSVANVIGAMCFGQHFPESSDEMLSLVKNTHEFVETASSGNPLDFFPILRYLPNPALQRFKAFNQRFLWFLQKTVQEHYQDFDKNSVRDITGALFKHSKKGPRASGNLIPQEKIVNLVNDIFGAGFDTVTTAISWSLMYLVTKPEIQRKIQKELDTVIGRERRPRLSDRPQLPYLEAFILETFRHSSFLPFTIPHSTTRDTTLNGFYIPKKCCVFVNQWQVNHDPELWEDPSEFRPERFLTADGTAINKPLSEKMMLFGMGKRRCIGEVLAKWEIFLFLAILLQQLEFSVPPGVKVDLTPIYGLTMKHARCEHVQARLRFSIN
Procedure, shortened: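 Read-out is luminescence from luciferin produced by CYP1A2 demethylation of Luciferin-ME (100uM, at Km). Detection reagent stopped the 60 min NADPH-dependent reaction; signals were normalized to 57 uM furafylline.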

[6] = NFAT Signaling Pathway (AID 444; active = well fitted curve in either direction with a large enough effect, not every such curve was filed as active;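 note: carbachol stimulus at about its EC50 of 1 µM final; % is set by controls: 0 for no effect and ±100 for the full control effect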); settings: Jurkat NFAT-bla M1, carbachol, beta-lactamase ratio, 5 h; at 17.2 µM (top of the series) unless noted
Procedure, shortened: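 Read-out: CCF4 FRET ratio (460 nm/530 nm) after 1 h RT dye loading, used for %activity and AC50 from titration series. Cells: Jurkat NFAT-β-lactamase/M1 line, treated with compound plus 1 uM carbachol for 5 h, 37 °C.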

[7] = biological target: Guanine nucleotide-binding protein G(i) subunit alpha-1 (Homo sapiens) (UniProt P63096); assay: qHTS Assay for Inhibitors of RGS12 GoLoco Motif Activity (Green Fluorophore) (AID 879);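 note: 0% = labeled peptide with Gαi1 and full inhibition = labeled peptide alone without protein; negative values mean loss of peptide binding seen as reduced polarization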
Chain of Guanine nucleotide-binding protein G(i) subunit alpha-1 (Homo sapiens) (P63096 whole entry, looked up): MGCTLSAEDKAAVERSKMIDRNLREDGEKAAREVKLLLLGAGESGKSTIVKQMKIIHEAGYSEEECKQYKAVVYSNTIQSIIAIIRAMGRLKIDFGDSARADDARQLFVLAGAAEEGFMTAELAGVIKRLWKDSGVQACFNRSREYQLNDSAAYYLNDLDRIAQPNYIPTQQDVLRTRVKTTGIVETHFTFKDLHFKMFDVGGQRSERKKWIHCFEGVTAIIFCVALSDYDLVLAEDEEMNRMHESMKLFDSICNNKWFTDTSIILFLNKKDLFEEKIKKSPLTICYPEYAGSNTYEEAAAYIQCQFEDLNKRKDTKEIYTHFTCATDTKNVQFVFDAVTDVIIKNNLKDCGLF
Procedure, shortened: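 A drop in FITC polarization marked displacement of the FITC-tagged RGS12 GoLoco peptide (10 nM) from Gαi1 (50 nM). Compounds were incubated 10 min at room temperature in Tris pH 7.5 buffer containing 150 mM NaCl, 0.1 mM GDP and 0.05% NP40; unlabeled peptide titration served as control.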

[8] = biological target: Cytochrome P450 2C9 (Homo sapiens) (UniProt P11712); assay: qHTS Assay for Inhibitors and Substrates of Cytochrome P450 2C9 (AID 883); note: % is set by controls: 0 for no effect and ±100 for the full control effect; nearly all actives have a fitted effect of over 60% in size
Procedure, shortened: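 Inhibition of CYP2C9 is scored as loss of luminescence, with 57uM sulphaphenazole defining 100% inhibition. Substrate Luciferin-H is used at 100uM, equal to its KM; enzyme at 10nM in 25mM KPO4, 60 min at 37C with NADPH regeneration.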

[9] = biological target: Cytochrome P450 3A4 (Homo sapiens) (UniProt P08684); assay: qHTS Assay for Inhibitors and Substrates of Cytochrome P450 3A4 (AID 884); note: potency is the fitted concentration of half-maximal effect; nearly all actives have a fitted effect of over 50% in size
Chain of Cytochrome P450 3A4 (Homo sapiens) (P08684 whole entry, looked up): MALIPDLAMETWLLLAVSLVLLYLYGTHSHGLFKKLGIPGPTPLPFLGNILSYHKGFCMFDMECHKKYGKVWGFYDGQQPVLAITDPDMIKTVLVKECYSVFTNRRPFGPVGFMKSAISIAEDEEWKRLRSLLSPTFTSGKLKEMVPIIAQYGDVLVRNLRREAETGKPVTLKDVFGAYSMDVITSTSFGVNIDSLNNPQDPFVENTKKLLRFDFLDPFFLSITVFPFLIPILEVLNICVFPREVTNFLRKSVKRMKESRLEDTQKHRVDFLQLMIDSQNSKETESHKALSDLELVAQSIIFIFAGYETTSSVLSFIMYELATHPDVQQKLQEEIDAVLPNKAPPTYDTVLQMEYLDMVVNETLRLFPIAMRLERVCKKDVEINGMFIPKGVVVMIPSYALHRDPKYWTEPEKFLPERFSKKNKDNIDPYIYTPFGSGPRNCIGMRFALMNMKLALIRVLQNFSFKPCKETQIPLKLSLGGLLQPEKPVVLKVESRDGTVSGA
Procedure, shortened: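 Luminescent readout of luciferin produced by CYP3A4 (20 nM) dealkylation of Luciferin-PPXE, 25 uM (its KM). NADPH-driven reaction ran 60 min at RT after 10 min compound preincubation; data scaled to 57 uM ketoconazole as 100% inhibition.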

[10] = biological target: Cytochrome P450 3A4 (Homo sapiens) (UniProt P08684); assay: qHTS Assay for Activators of Cytochrome P450 3A4 (AID 885); note: nearly all actives have a fitted effect of over 65% in size
Procedure, shortened: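 Using 20nM recombinant human CYP3A4 in potassium phosphate (200mM), substrate Luciferin-PPXE at 25uM, luminescent luciferin detection followed a 60-min RT NADPH reaction; data scaled to 57 uM ketoconazole.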

[11] = biological target: Cytochrome P450 2C19 (Homo sapiens) (UniProt P33261); assay: qHTS Assay for Inhibitors and Substrates of Cytochrome P450 2C19 (AID 899); note: potency is the fitted concentration of half-maximal effect; nearly all actives have a fitted effect of over 60% in size
Chain of Cytochrome P450 2C19 (Homo sapiens) (P33261 whole entry, looked up): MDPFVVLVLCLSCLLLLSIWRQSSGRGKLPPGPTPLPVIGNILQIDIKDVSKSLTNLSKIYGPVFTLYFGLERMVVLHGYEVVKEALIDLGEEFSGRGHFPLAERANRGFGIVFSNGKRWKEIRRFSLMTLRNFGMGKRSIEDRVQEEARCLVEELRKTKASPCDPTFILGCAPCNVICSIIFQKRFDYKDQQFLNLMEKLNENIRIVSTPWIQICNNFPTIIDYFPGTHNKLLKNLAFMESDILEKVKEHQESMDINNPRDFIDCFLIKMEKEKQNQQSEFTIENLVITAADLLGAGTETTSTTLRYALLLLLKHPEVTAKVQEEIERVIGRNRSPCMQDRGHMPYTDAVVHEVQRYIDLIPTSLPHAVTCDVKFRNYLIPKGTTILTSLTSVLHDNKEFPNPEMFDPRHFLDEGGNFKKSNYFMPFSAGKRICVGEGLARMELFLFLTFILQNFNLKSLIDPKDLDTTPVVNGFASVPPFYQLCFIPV
Procedure, shortened: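 5nM enzyme + 10uM Luciferin-H EGE (=KM), 50mM KPO4; cpd pin-transferred, 10 min 37C; NADPH regen, 60 min 37C; stopped w/ luciferin detection reagent, 20 min; luminescence. Normalized to 57uM ketoconazole (AC100).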

[12] = qHTS Assay for Identification of Small Molecule Agonists for Thrombopoietin (TPO) Signaling Pathway (AID 917); note: potency is the fitted concentration of half-maximal effect
Procedure, shortened: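 Human TPO receptor–transfected Ba/F3 cells (murine, IL-3-dependent) in IL-3-deficient medium; compounds plus TPO at EC50, 26 pM final; 24 hrs, 37 C; GpIIb-luciferase luminescence after 10 min RT detection.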

[13] = qHTS Assay for Identification of Small Molecule Agonists for NFkB Signaling Pathway (AID 928; calls by dose curve); settings: NFkB beta-lactamase reporter cells, blue/green ratio
Procedure, shortened: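 Activators were sought with TNF alpha co-added at 10 pM final (its EC50) to beta-lactamase reporter cells. Cells were plated in OPTI MEM with 0.5% FBS and exposed for 5 hrs at 37 C. The FRET substrate ratio was read at 460 and 530 nm.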

[14] = biological target: Pyruvate kinase (Leishmania mexicana) (UniProt Q27686); assay: qHTS Validation Assay for Inhibitors of Leishmania Mexicana Pyruvate Kinase (AID 945); note: potency is the fitted concentration of half-maximal effect
Chain of Pyruvate kinase (Leishmania mexicana) (Q27686 2-499 E452W): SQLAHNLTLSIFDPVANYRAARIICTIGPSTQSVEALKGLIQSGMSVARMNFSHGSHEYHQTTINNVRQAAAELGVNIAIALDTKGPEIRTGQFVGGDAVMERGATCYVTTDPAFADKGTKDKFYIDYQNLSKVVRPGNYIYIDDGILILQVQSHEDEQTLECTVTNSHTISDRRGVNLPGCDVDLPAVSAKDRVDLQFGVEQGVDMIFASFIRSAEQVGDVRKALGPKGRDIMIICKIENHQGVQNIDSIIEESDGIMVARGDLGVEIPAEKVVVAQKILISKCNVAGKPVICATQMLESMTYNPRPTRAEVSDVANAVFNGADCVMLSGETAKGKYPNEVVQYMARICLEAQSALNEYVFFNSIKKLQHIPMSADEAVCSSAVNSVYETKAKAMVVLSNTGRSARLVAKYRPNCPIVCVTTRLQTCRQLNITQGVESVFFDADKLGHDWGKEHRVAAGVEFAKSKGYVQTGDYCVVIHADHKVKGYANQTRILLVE
Procedure, shortened: (§1)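 The enzyme is a highly purified E451W mutant of LmPYK used at 0.2 nM. It converts 0.5 mM PEP and 0.1 mM ADP over 1 h at room temperature; product ATP is quantified by luciferase luminescence relative to DMSO controls.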

[15] = biological target: Pyruvate kinase PKM (Homo sapiens) (UniProt P14618); assay: qHTS Assay for Activators of Human Muscle Pyruvate Kinase (AID 954; active = well fitted curve in the direction sought with a large enough effect, not every such curve was filed as active;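 note: 0% = uninhibited enzyme and -100% = no enzyme or full thiadiazolimine inhibition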)
Chain of Pyruvate kinase PKM (Homo sapiens) (P14618 whole entry, looked up): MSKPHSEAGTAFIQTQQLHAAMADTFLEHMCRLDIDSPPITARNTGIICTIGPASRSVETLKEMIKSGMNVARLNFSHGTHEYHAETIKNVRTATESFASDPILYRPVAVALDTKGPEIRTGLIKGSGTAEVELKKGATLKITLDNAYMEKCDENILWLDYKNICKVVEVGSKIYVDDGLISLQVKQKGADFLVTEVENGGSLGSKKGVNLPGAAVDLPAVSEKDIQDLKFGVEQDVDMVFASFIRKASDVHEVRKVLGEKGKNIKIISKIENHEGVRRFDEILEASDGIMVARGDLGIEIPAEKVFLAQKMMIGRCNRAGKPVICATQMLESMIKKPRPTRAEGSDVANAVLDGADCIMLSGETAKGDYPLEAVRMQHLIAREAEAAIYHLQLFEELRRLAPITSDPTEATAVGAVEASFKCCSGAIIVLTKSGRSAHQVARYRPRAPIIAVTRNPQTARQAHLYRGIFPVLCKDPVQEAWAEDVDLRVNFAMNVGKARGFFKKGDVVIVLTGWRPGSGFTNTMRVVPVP
Procedure, shortened: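 Screening used highly purified human pyruvate kinase M2 under submaximal activity, with PEP at its Km and ADP below Km. After an hour at room temperature, ATP was read by luciferase luminescence.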

[16] = biological target: Pyruvate kinase PKM (Homo sapiens) (UniProt P14618); assay: qHTS Assay for Inhibitors of Human Muscle Pyruvate Kinase (AID 958)
Procedure, shortened: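 Enzyme was run at intermediate activity so both inhibitors and activators could be detected. ATP formed from ADP and PEP by 0.1 nM human PKM2 during a 1 h room-temperature incubation was quantified by coupled luciferase luminescence.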

[17] = biological target: Pyruvate kinase (Leishmania mexicana) (UniProt Q27686); assay: qHTS Validation Assay for Activators of Leishmania Mexicana Pyruvate Kinase (AID 959)
Procedure, shortened: as §1

[18] = biological target: Alpha-galactosidase A (Homo sapiens) (UniProt P06280); assay: Counterscreen for Glucocerebrosidase Inhibitors: qHTS Assay for Human alpha-Galactosidase at pH 4.5 (AID 992); note: 0% is about no effect
Chain of Alpha-galactosidase A (Homo sapiens) (P06280 whole entry, looked up): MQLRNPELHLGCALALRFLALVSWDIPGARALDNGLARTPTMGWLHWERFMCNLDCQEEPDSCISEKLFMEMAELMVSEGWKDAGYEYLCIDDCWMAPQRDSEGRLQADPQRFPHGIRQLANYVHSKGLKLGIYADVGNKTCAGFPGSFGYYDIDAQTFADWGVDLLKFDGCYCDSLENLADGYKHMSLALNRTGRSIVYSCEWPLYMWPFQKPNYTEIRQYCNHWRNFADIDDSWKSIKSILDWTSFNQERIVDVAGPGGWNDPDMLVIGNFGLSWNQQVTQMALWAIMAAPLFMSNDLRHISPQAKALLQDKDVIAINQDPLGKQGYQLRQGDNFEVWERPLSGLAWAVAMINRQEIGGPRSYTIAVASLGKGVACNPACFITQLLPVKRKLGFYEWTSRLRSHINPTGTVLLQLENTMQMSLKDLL
Procedure, shortened: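 Each compound is preincubated briefly with 2 nM enzyme before substrate addition (80 uM); plates then sit 20 min at ambient temperature, are quenched with 1M NaOH/1M glycine, and read fluorometrically.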

[19] = biological target: alpha-glucosidase (Oryza sativa, rice) (UniProt Q653V4); assay: Counterscreen for Glucocerebrosidase Inhibitors: qHTS Assay for Rice alpha-Glucosidase at pH 5.0 (AID 997);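 note: 0% = full activity with enzyme and -100% = basal without enzyme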
Procedure, shortened: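 Endpoint fluorogenic assay at pH 5.0: compounds (0.7 nM to 77 uM) titrated against 4 nM rice enzyme and 400 uM 4-MU-alpha-glucoside for 20 min at room temperature; NaOH/glycine stop, read ex 365/em 440 nm, Hill-fitted AC50.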

| SMILES | activity change, negative = inhibition [1] [%] | Potency [2] [µM] | Potency [3] [µM] | Potency [4] | Potency [5] | activity change, negative = inhibition [6] | outcome [7] | Potency [8] | Potency [9] | Potency [10] | Potency [11] | Potency [12] | Potency [13] | Potency [14] | outcome [15] | Potency [16] | Potency [17] | outcome [18] | outcome [19] |
| --- | --- | --- | --- | --- | --- | --- | --- | --- | --- | --- | --- | --- | --- | --- | --- | --- | --- | --- | --- |
| CC[C@H](C)[C@@H]1O[C@]2(CC[C@@H]1C)C[C@H]1C[C@H](CC=C(C)[C@@H](O[C@@H]3C[C@H](OC)[C@H](O[C@@H]4C[C@H](OC)[C@H](O)[C@H](C)O4)[C@H](C)O3)[C@@H](C)C=CC=C3CO[C@@H]4[C@@H](O)C(C)=C[C@@H](C(=O)O1)[C@]34O)O2 | -26.8 | > 20.6 | > 20.6 | inactive |  |  |  |  |  |  |  |  |  |  |  |  |  |  |  |
| COc1ccc(NC(=O)/C=C\c2ccc(Cl)cc2)cc1 |  | > 46 | > 46 | inactive | 5.01 µM (active) | -10.1% [at 38 µM] | inactive | inactive | 25.1 µM (active) | inactive | 3.98 µM (active) | 0.316 µM (active) | 1.41 µM (active) | 10 µM (active) | inactive | 15.8 µM (active) | inactive | inactive | inactive |
